The values below come from PubChem BioAssay (NCI).

Compounds without any hit were thinned out: in the full panel of roughly 83,000, 20% have a hit.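 Percent growth is the endpoint: 0 to 100 indicates growth inhibition (40 means 60% inhibition), 0 means no net growth, and negative values indicate cell death.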 Calls of active or inactive are those of the source. The calls were made as follows: active = growth percent below 10; inactive = the rest.

The assay concerns HL-60(TB) leukemia. The assay can be described thus: NCI-60 one-dose screen, 48 h (100 = growth as untreated, 0 = no growth, -100 = all killed). To be noted: 10 µM unless noted.
Regarding `COC(=O)[C@@H]1CCCN1C(=O)[C@H]1CCCN1C(=O)[C@@H](Cc1c[nH]c2ccccc12)NC(=S)Nc1cc(C(F)(F)F)cc(C(F)(F)F)c1`, the growth is 12.2% (inactive).

Take `O=C(/C=C/c1ccco1)c1cccc(Nc2nc(Nc3ccccc3)nc(Nc3ccccc3)n2)c1`: the growth was 91.1% (inactive).

In the case of `COC(=O)Nc1ccc(-c2nc(-c3cccc(OC)c3)c(-c3ccnc(Br)c3)[nH]2)cc1`, the growth is 44.2% (inactive).

As to `CCOC(=O)c1c(C)nc2c(c1N)C(=O)C(=O)N2Cc1ccc(C(F)(F)F)cc1`, the growth was 43.5% (inactive).

Regarding `CC(C)(C)C1CCC(=NO)CC1` (centres undefined), the growth is 110% (inactive).

Regarding `COC(c1ccccc1)(c1ccccc1)c1ccccc1`, the growth is 111% (inactive).

As to `CN(C)c1ccc(N=C2C=CC(=O)C=C2)cc1`, the growth was 111% (inactive).

In the case of `O=C(/C=C/c1sc(Cl)nc1Cl)c1ccc(F)cc1`, the growth is 61.2% (inactive).

As to `COc1ccc(C(=O)/C=C/C23c4ccccc4C(c4ccccc42)C2C(=O)NC(=O)C23)cc1` (centres undefined), the growth was 92% (inactive).
